This note sets out measurements from PubChem BioAssay (Tox21).

Assay [1] in a line: Nuclear factor erythroid 2-related factor 2/antioxidant responsive element (Nrf2/ARE) small molecule agonists: qHTS cell viability counter screen in human keratinocytes (AID 1919968; active = well fitted curve in the direction sought with a large enough effect in the repeat runs; an effect the other way counts as inactive or inconclusive; also: nearly all actives have a fitted effect of over 55% in size; also: potency is read from the fitted curve at half-maximal effect). Put shortly: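 KeratinoSens cells (HaCaT keratinocytes stably carrying an ARE-luciferase reporter) were seeded at 1,500 cells/well and rested 5 h at 37 C/5% CO2. They were then exposed to compounds in DMSO for 23 h. Viability was read by CellTiter-Fluor fluorescence after 1 h.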

The nature of assay [2]: Nuclear factor erythroid 2-related factor 2/antioxidant responsive element (Nrf2/ARE) small molecule agonists: luciferase reporter gene qHTS assay in human keratinocytes (AID 1919969). Also: nearly all actives have a fitted effect of over 35% in size. Also: potency is read from the fitted curve at half-maximal effect. In general terms: A reporter such as luciferase makes a cellular process visible.
Assay [3] has as its target KiSS-1 receptor (Homo sapiens) (UniProt Q969F8). The assay can be described thus: Human kisspeptin (KISS1R) small molecule agonists, calcium flux assay in KISS1R-HEK293 cells (AID 1920064; active = well fitted curve in the direction sought with a large enough effect in the repeat runs; an effect the other way counts as inactive or inconclusive). The method in brief:
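HEK293 cells stably expressing human KISS1R were plated 18 h at 37 °C, loaded with calcium dye for 1 h at 37 °C, then given compound by pin tool. Fluorescence (Ex/Em 480/540) was read kinetically for 3 min.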
In general terms: Calcium assays in cells follow changes in intracellular calcium, usually with a dye or a luminescent sensor.

A short description of assay [4]: G protein-coupled receptor (GPCR) small molecule agonists, calcium flux assay: HEK293 wild type cell line counter screen (AID 1920065). Put shortly: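 Cells were plated and cultured 18 h at 37 C/5% CO2, then loaded with calcium dye for 1 h at 37 C. Compounds in DMSO were pin-transferred in agonist mode, and fluorescence (Ex/Em 480/540) was read kinetically for 3 min at 1 s intervals.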

A short description of assay [5]: p53 small molecule agonists, cell-based qHTS assay with rat liver microsomes (AID 1963578). The method in brief:
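p53RE-bla cells were exposed to compounds together with rat liver microsomes (0.5 mg/mL final) and NADPH (0.5 mg/mL final) for 16 h at 37 C, then read by LiveBLAzer beta-lactamase fluorescence after 2 h at room temperature.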
(In general: In qHTS, concentration-response curves come from the screen itself.)

A short description of assay [6]: p53 small molecule agonists, cell-based qHTS assay with human liver microsomes: qHTS cell viability counter screen (AID 1963579). Also: nearly all actives have a fitted effect of over 45% in size. The method in brief: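 p53RE-bla cells (4,000/well) were pre-incubated 5 h at 37 C, then given compounds in DMSO plus human liver microsomes (0.5 mg/mL final) and NADPH (0.5 mg/mL final) for 16 h at 37 C. Viability was read by CellTiter-Glo luminescence.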

Assay [7] in a line: p53 small molecule agonists, cell-based qHTS assay with rat liver microsomes: qHTS cell viability counter screen (AID 1963580). Also: nearly all actives have a fitted effect of over 45% in size. The method in brief:
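p53RE-bla HCT-116 cells were exposed 16 h at 37 C to compounds with rat liver microsomes (0.5 mg/mL) and NADPH (0.5 mg/mL). Viability was measured in the same wells as ATP content by CellTiter-Glo luminescence.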

Assay [8] deals with 5-hydroxytryptamine receptor 2A (Homo sapiens) (UniProt P28223). Nature of the assay: 5-hydroxytryptamine receptor 2A (HTR2A) small molecule agonists, cell-based qHTS assay (AID 1963587). Also: nearly all actives have a fitted effect of over 30% in size. Also: potency is read from the fitted curve at half-maximal effect. The method in brief: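 CHO cells stably expressing human HTR2A, plated 18 h, loaded with calcium dye 1 h at 37 C. Agonist mode: compounds added and intracellular calcium fluorescence recorded kinetically for 2 min at 1 sec intervals.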
5-hydroxytryptamine receptor 2A (Homo sapiens), sequence (P28223 whole entry, looked up): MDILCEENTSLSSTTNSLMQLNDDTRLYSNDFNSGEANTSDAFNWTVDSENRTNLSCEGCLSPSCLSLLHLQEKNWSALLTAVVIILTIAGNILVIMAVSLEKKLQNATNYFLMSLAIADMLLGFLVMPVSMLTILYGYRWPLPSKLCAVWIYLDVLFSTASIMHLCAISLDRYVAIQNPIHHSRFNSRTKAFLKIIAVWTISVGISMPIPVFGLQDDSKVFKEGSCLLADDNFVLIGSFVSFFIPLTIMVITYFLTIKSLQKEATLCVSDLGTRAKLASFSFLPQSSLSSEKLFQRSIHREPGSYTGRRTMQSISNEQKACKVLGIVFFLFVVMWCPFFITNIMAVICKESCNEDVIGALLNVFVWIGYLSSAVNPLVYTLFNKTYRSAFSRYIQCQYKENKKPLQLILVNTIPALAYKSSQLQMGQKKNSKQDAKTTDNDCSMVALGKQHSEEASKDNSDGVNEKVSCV

Assay [9] has as its target Muscarinic acetylcholine receptor M1 (Homo sapiens) (UniProt P11229). The assay can be described thus: Cholinergic receptor muscarinic 1 (CHRM1) small molecule antagonists, cell-based qHTS assay (AID 1963588). Also: nearly all actives have a fitted effect of over 40% in size. Put shortly: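 CHRM1-CHO calcium-flux assay, antagonist mode. Cells were seeded 18 h, dye-loaded 1 h at 37 C and given compound for 5 min at RT, then acetylcholine was added at 50nM. FDSS fluorescence was read 3 min; 15 concentrations, three runs.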

Assay [10] shares this target. Nature of the assay: Cholinergic receptor muscarinic 1 (CHRM1) small molecule agonists, cell-based qHTS assay (AID 1963589). Also: nearly all actives have a fitted effect of over 35% in size. The method in brief:
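CHO cells stably expressing human CHRM1, seeded 18 h at 37 C/5% CO2, dye-loaded 1 h at 37 C, then given compound in agonist mode; intracellular calcium fluorescence read kinetically at 1 s intervals. Fifteen concentrations, three independent runs.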

Assay [11] addresses D(2) dopamine receptor (Homo sapiens) (UniProt P14416). The assay can be described thus: Dopamine D2 receptor (DRD2) small molecule agonists, cell-based qHTS assay (AID 1963594). Also: nearly all actives have a fitted effect of over 35% in size. Put shortly: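 HEK293 cells stably expressing human DRD2, pre-treated with PDE inhibitor Ro20-1724 (0.1 mM final) and compound 10 min at room temperature, then stimulated with NKH477 (200nM […]) for 30 min. cAMP read by HTRF (665/620 nm).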

The target is the same in assay [12]. Nature of the assay: Dopamine D2 receptor (DRD2) small molecule antagonists, cell-based qHTS assay (AID 1963595; active = well fitted inhibition curve with a large enough effect in the signal ratio in the repeat runs, with a control signal flat; the % refers to the signal ratio; also: potency is read from the fitted curve at half-maximal effect). Put shortly:
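HEK293 cells stably expressing DRD2 were preincubated with 0.1 mM Ro20-1724, then with compound for 10 min at room temperature. Cells were stimulated with 200 nM NKH477 plus 12 nM quinpirole for 30 min, and cAMP was read by HTRF.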

Assay [13] is described as follows: p53 small molecule agonists, cell-based qHTS assay with human liver microsomes (AID 1963577). The method in brief: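 p53RE-bla reporter cells were pre-incubated 5 h at 37 C, then treated with compounds plus human liver microsomes (0.5 mg/mL final) and NADPH (0.5 mg/mL final) for 16 h at 37 C. Beta-lactamase activity was read by LiveBLAzer fluorescence after 2 h at room temperature.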

The target of assay [14] is 5-hydroxytryptamine receptor 2A (Homo sapiens) (UniProt P28223). Nature of the assay: 5-hydroxytryptamine receptor 2A (HTR2A) small molecule antagonists, cell-based qHTS assay (AID 1963586). Also: nearly all actives have a fitted effect of over 45% in size. Put shortly: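 Antagonist-mode intracellular calcium assay: DOI (4 nM) added after 5 min compound pre-incubation at room temperature to dye-loaded HTR2A-CHO cells. Fluorescence followed for 3 min, sampled every second.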

Assay [15] has as its target Beta-2 adrenergic receptor (Homo sapiens) (UniProt P07550). The assay can be described thus: Adrenergic beta2 receptor (ADRB2) small molecule antagonists, cell-based qHTS assay (AID 1963592). Also: series mostly up to about 92 µM; nearly all actives have a fitted effect of over 50% in size. The method in brief: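 Cells (CHO, stable ADRB2 overexpression) incubated 18-20hr at 37C; compounds added from DMSO; agonist mix (1nM isoproterenol, 100uM IBMX, 25uM Ro-20-1724) added; 0.5hr RT; d2-cAMP and anti-cAMP-cryptate added; 1hr RT; 665/615 nm read.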

A short description of assay [16]: p53 small molecule agonists, cell-based qHTS assay: qHTS cell viability counter screen (AID 1963581). Also: nearly all actives have a fitted effect of over 45% in size. Put shortly:
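p53RE-bla HCT-116 cells were exposed to compounds for 16 h at 37 C; after the beta-lactamase FRET read in the same wells, CellTiter-Glo was added and luminescence (intracellular ATP) read after 30 min at room temperature.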

Assay [17] is described as follows: p53 small molecule agonists, cell-based qHTS assay (AID 1963582; active = well fitted activation curve with a large enough effect in the signal ratio in the repeat runs, not every such curve was filed as active; the % refers to the signal ratio). The method in brief: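 p53RE-bla beta-lactamase reporter cells rested 5 h at 37 C/5% CO2, then received compounds in DMSO by pin transfer and were incubated 16 h at 37 C. LiveBLAzer B/G FRET substrate was loaded for 2 h at room temperature before fluorescence reading.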
Assay [18] can be described thus: cAMP Responsive Elements (CRE) small molecule agonists, cell-based qHTS assay (AID 1963590). The method in brief: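 CRE-bla HEK 293T cells in DMEM with 10% dialyzed FBS, NEAA, pyruvate and 25 mM HEPES were plated 18 h at 37 C/5% CO2, then exposed to compounds in DMSO for 3 h before LiveBLAzer B/G FRET substrate addition.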
A short description of assay [19]: cAMP Responsive Elements (CRE) small molecule antagonists, cell-based qHTS assay (AID 1963591; active = well fitted inhibition curve with a large enough effect in the signal ratio in the repeat runs, not every such curve was filed as active; the % refers to the signal ratio). Put shortly:
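CRE-bla HEK293T cells were plated 18 h at 37 °C/5% CO2, pinned with compound in DMSO, then stimulated with NKH477 at 0.25 uM final for 3 h. LiveBLAzer B/G FRET substrate was added and plates incubated 2 h at room temperature.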

Assay [20] addresses Beta-2 adrenergic receptor (Homo sapiens) (UniProt P07550). The assay can be described thus: Adrenergic beta2 receptor (ADRB2) small molecule agonists, cell-based qHTS assay (AID 1963593).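 Also: CHO cells stably overexpressing human ADRB2.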 The method in brief:
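CHO cells stably over-expressing ADRB2 were plated overnight at 37C, then dosed with compounds plus a stimulation mix containing 100uM IBMX and 25uM Ro-20-1724 for 0.5hr at room temperature. cAMP was measured by HTRF competition, 1hr.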

Unmarked numbers belong to inactive results. Results filed as inconclusive are left out. Activity calls are given as the source filed them. Unless noted, calls follow the shape of the full dose curve.
% is scaled to controls: 0 for no effect and ±100 for the full control effect.

Beta-2 adrenergic receptor (Homo sapiens), sequence (P07550 whole entry, looked up): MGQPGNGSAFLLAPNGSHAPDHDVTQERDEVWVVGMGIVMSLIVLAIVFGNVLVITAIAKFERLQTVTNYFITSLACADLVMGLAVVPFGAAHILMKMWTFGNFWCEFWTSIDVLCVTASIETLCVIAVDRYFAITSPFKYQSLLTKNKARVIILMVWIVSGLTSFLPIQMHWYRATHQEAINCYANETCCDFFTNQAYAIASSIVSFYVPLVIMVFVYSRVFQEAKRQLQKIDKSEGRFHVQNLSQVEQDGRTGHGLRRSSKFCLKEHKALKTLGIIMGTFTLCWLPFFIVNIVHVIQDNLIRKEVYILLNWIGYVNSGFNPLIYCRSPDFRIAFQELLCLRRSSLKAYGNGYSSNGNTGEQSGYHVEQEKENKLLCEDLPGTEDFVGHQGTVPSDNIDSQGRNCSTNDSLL
D(2) dopamine receptor (Homo sapiens), sequence (P14416 whole entry, looked up): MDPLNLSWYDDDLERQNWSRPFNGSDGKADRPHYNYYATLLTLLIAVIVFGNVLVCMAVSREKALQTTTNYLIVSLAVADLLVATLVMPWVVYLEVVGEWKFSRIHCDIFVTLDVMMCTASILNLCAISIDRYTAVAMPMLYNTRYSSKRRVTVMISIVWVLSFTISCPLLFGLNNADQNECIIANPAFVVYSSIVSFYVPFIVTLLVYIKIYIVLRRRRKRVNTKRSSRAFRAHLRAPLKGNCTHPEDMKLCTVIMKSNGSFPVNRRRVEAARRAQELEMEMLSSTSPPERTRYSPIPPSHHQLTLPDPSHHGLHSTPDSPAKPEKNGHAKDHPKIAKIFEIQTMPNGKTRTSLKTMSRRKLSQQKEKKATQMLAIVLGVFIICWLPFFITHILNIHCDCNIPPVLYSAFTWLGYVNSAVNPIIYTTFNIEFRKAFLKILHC
KiSS-1 receptor (Homo sapiens), sequence (Q969F8 whole entry, looked up): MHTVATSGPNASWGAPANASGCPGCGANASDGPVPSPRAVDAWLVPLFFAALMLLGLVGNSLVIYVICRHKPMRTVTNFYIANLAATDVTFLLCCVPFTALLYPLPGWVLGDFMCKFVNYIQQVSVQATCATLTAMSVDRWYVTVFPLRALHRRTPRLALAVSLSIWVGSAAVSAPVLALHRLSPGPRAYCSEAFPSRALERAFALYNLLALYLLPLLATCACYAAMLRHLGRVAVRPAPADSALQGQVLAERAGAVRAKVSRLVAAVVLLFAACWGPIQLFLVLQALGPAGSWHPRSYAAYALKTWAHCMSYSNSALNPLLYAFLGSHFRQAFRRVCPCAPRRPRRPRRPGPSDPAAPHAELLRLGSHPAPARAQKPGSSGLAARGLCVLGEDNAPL
Muscarinic acetylcholine receptor M1 (Homo sapiens), sequence (P11229 whole entry, looked up): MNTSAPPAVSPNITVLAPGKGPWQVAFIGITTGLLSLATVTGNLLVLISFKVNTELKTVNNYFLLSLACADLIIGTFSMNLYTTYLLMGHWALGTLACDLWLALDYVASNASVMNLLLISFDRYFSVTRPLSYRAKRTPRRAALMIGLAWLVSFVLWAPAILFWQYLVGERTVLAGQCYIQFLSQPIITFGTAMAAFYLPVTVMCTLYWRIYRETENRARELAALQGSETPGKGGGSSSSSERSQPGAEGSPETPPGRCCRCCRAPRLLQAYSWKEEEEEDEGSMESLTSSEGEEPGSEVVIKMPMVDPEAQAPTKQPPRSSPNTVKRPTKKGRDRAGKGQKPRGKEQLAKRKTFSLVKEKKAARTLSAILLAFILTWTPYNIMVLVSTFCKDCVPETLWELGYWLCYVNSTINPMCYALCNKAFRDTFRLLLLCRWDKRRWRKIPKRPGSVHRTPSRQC

For the molecule `O=C1NCN(c2ccccc2)C12CCN(CC1COc3ccccc3O1)CC2` (stereo not drawn), the Potency result in assay [1], in assay [2], in [3], in assay [4], in assay [5] and in assay [6] was “inactive” each time. Besides, the Potency entry in assay [7], in assay [9], in assay [10] and in assay [11] was “inactive” in each case. For the same molecule, the Potency in assay [8] is 0.0425 µM (active); in [12], 0.0376 µM (active).
As for `C[CH2][Hg][N]1C(=O)C2C(C1=O)C1(Cl)C(Cl)=C(Cl)C2(Cl)C1(Cl)Cl` (stereo not drawn), the values for the Potency in assay [1], in assay [2] and in assay [8] were 5.17 µM (active), 2.91 µM (active) and 10.4 µM (active), respectively. The activation in assay [3] is 13.3% [at 15.8 µM]; in [13], -12.1% [at 13.5 µM]; in [5] it was -6.79% [at 13.6 µM]. For the same molecule, the activity, negative = inhibition was 14.2% [at 12.7 µM] in assay [14] and -14.4% [at 12.6 µM] in assay [9]. Further, the figures for the activity change, negative = inhibition in [15] and in assay [12] were -18.8% [at 19 µM] and 2.84% [at 18.9 µM], respectively.
On to `CCCN1CCC[C@@H]2Cc3nc(N)ncc3C[C@H]21`, for which the Potency entry in assay [1], in assay [2], in [4], in [13], in [5] and in [6] was “inactive” throughout. Further, the Potency entry in [7], in assay [16], in assay [17], in assay [14], in assay [9] and in assay [10] was “inactive” each time. The Potency entry in [18], in [19], in [15], in assay [20] and in [12] was “inactive” throughout. For the same molecule, the Potency in [8] was 8.49 µM (active).
Consider `O=S(=O)(C(Cl)(Cl)Cl)C(Cl)(Cl)Cl`, for which the Potency in assay [1] was 24.3 µM (active); in [2], 8.63 µM (active); in assay [8], 49 µM (active). For the same molecule, the Potency result in [3], in [13], in [5], in assay [6], in [16] and in [9] was “inactive” in each case. Moreover, the Potency entry in [10], in assay [19], in assay [15], in assay [20] and in assay [12] was “inactive” in each case.
Take `BrCCCBr`: the Potency result in assay [1], in assay [2], in [3], in assay [4], in assay [6] and in assay [7] was “inactive” throughout. For the same molecule, the Potency entry in assay [16], in assay [14], in [8], in assay [9], in assay [10] and in assay [18] was “inactive” each time. In addition, the Potency result in assay [19], in assay [15], in assay [20] and in assay [11] was “inactive” in each case.
For the molecule `ClP(Cl)(Cl)(Cl)Cl`, the Potency result in [1], in [2], in assay [4], in assay [13], in [5] and in assay [6] was “inactive” each time. In addition, the Potency entry in assay [16], in assay [17], in assay [14], in assay [8], in assay [9] and in [10] was “inactive” each time. Also, the Potency entry in assay [18], in assay [19], in assay [15], in assay [20], in assay [11] and in assay [12] was “inactive” in each case.
